Several values for one entry are separate records, joined by “and”; a condition that tells them apart may be missing. Identical values can stand only once. For some assays here: Entries with a potency or affinity are not part of this list. Activity calls are given as the source filed them.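 The calls were made as follows, unless noted: active = compounds whose cell count with miR-34 switched on is under 0.7 times the count with it off; inactive = the rest.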
Legend:
[1] = blockers of polyQ-driven CASP3 activation – cell-based (AID 1583); settings: polyglutamine-induced caspase-3 activation, cell assay; stronger effect = higher value;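 tested at 10 µM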
[2] = yeast 75Q aggregation reduction – 75Q-TubU reporter (AID 1593); settings: Yeast 75Q polyglutamine aggregation reporter
[3] = restoration of touch response, mutant HTT neurons – whole organism, C. elegans mechanosensory neurons, N-terminal huntingtin (AID 1599); settings: C. elegans polyQ-huntingtin mechanosensory neurons, stronger effect = higher value
[4] = blockers of cytochrome c efflux from mitochondria – biochemical, purified mitochondria (AID 1603); settings: stronger effect = lower value;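 also: mouse liver mitochondria challenged with calcium chloride; signal normalized to the plate average as 100%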
[5] = polyglutamine aggregate formation blockers (AID 1604); settings: polyglutamine-induced protein aggregation inhibition assay; stronger effect = higher value; tested at 2.5 µM
[6] = glutamate transport activators, MN-1 cells, MN-1 cell line (AID 1612); settings: MN-1 motor neuron cells, stronger effect = higher value;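 also: tested at 1 µM final; 0% = mean of DMSO vehicle wells on each plate; positive means more glutamate uptake than control and negative means less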
[7] = GFP-Q80 aggregate reduction, neuronal-like cells, cell-based, NGF-treated PC12, GFPQ80 (AID 1614); settings: PC12 NGF-treated GFP-polyQ80 inclusion reduction;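 also: lower means fewer inclusions and 0 means no inclusions at all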
[8] = 75Q-TubH aggregate inhibition, S. cerevisiae, yeast (AID 1616); settings: S. cerevisiae 75Q-TubH polyglutamine aggregation suppression; stronger effect = higher value
[9] = compounds altering circadian rhythm period length – cell-based, LOPAC library, luminescence reporter (AID 2774; call rule not given here;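 also: values are relative to mean of DMSO wells on each plate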); settings: circadian reporter cells, at 7 µM, actives lie on both sides
[10] = target: 6-phosphogluconate dehydrogenase, decarboxylating (Homo sapiens) (UniProt P52209); assay: inhibition of human phosphogluconate dehydrogenase – biochemical, recombinant enzyme, NADPH absorbance, primary screen (AID 1159550;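 active = at least 20% inhibition of 6-phosphogluconate dehydrogenase activity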); settings: recombinant 6PGD, NADPH absorbance 341 nm; at 10 µM; stronger effect = higher value
6-phosphogluconate dehydrogenase, decarboxylating (Homo sapiens), sequence (P52209 whole entry, looked up): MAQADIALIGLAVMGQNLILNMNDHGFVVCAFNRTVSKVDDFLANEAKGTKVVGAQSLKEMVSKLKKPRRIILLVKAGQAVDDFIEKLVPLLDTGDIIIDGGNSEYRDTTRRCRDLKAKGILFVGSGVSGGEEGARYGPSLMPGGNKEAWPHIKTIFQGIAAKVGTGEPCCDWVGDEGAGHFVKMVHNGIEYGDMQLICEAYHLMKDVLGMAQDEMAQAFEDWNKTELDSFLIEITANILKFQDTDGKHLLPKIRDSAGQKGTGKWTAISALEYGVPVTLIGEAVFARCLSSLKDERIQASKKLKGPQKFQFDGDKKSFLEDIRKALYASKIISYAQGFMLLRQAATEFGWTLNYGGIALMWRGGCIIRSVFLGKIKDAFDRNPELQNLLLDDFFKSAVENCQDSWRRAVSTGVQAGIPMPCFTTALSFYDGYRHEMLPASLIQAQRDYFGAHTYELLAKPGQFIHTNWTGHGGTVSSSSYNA

[11] = EMT-state selective cytotoxicity in co-culture – imaging, PC-3E GFP, TEM4-18 mCherry, primary screen (AID 1345086;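 active = compounds killing one labelled cell type while sparing the other, by normalised counts and ratio limits, not self-fluorescent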;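 as to all read-outs here: cells exposed to compound for 72 h before imaging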;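 as to red/green cell ratio (normalised): normalised mesenchymal count divided by normalised epithelial count so high means epithelial killing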); settings: PC-3E GFP / TEM4-18 mCherry co-culture, imaging cell counts, at 1 µM; for red/green cell ratio (normalised): actives lie on both sides, counts scaled to control wells, 1 = unselective
[12] = viability loss with induced miR-34 in A549 – imaging, A549 dox-inducible miR-34, nuclei and caspase counts, primary screen (AID 1347080); settings: A549 miR-34 inducible, Hoechst nuclei count, 48 h
[13] = blockers of cellular phospholipid synthesis – cell-based, LOPAC library, screen 4, primary screen (AID 1347384; call rule not given here); settings: animal cells, phospholipid biosynthesis inhibition screen; at 10 µM
[14] = galactose survival enhancers in mitochondrial complex I cybrids – cell-based, galactose medium, ATP luminescence, primary screen (AID 1645843;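 active = z-score of at least 1.8 in each of two replicates, scored against plate mean and spread of sample wells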;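 also: positive z means more ATP and so rescue of galactose-driven cybrid death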); settings: complex I mutant cybrid cells, 72 h, stronger effect = higher value
[15] = P. berghei load reduction in hepatocytes – cell-based, HepG2, luciferase luminescence, HepG2 viability, primary screen (AID 624349; in the data active = parasite load remaining mostly below about 12%, no sharp cut-off; inactive = mostly above about 10%;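 also: 100% = mean of DMSO negative control wells on the same plate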); settings: P. berghei liver stage in HepG2, luciferase luminescence, concentration not given here; parasite load remaining: stronger effect = lower value; viability: measured here: HepG2 viability without parasites
[16] = target: NAD(+) hydrolase SARM1 (Homo sapiens) (UniProt Q6SZW1); assay: blocking NAD cleavage by SARM1 SAM-TIR – cell lysate, NAD-Glo luminescence (AID 1508614;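 active = compound whose remaining NAD level is above about 45 nM, limit read from the data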;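 also: higher remaining NAD means stronger inhibition of SARM1 NADase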); settings: SAM-TIR HEK293T lysate NADase, at 1 µM, stronger effect = higher value
NAD(+) hydrolase SARM1 (Homo sapiens), sequence (Q6SZW1 whole entry, looked up, the tested form may be a part): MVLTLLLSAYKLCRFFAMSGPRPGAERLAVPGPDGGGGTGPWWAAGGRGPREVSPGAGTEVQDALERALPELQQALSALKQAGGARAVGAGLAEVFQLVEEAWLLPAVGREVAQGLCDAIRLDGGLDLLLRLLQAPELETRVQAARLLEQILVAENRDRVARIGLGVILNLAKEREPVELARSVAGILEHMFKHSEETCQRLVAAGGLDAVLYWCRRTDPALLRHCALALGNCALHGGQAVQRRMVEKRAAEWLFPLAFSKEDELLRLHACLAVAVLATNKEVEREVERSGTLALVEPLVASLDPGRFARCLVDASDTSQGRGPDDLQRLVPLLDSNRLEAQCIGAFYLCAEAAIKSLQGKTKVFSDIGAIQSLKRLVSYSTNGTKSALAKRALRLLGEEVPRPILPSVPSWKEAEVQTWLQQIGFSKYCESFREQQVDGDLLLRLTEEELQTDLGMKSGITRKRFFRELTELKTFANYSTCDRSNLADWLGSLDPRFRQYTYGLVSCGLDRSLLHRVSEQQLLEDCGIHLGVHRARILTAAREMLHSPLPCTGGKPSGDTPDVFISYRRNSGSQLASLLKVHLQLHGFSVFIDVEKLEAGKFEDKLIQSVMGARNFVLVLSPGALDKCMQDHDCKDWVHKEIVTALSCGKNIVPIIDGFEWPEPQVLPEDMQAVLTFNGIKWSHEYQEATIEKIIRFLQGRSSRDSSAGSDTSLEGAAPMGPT

[17] = target: Mitogen-activated protein kinase 7 (Homo sapiens) (UniProt Q13164); assay: Gal4-ERK5 driven luciferase induction – cell-based, HTS, primary screen (AID 1508626;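 active = luciferase signal above three times the same-plate solvent-only control wells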;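 also: luciferase driven by Gal4-ERK5 fusion binding five Gal4 sites before minimal TATA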); settings: HeLa Gal4-ERK5 transactivation, 18 h, at 5 µM, stronger effect = higher value
Mitogen-activated protein kinase 7 (Homo sapiens), sequence (Q13164 whole entry, looked up, the tested form may be a part): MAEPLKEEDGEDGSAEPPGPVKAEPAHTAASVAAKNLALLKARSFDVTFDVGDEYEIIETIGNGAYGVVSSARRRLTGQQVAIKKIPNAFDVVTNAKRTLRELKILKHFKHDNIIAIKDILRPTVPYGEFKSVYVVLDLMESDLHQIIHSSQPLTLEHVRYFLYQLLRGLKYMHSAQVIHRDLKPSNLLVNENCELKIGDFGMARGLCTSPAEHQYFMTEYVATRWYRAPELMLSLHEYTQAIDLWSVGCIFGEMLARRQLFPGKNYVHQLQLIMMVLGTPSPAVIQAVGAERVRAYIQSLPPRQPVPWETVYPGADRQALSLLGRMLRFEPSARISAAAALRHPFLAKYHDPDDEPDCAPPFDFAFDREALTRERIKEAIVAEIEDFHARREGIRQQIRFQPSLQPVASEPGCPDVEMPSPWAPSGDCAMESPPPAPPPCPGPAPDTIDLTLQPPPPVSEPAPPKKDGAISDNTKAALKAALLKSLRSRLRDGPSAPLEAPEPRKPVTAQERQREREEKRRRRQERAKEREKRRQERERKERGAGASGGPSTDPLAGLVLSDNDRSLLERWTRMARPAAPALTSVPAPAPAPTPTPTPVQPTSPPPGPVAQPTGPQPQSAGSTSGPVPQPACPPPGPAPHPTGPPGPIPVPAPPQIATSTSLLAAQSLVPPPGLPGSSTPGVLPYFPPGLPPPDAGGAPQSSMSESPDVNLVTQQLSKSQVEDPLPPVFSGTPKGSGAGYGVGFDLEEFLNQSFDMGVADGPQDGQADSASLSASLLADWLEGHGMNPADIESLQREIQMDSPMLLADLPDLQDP

[18] = MELAS cybrid and Rieske KO viability enhancers – cell-based, MELAS cybrids, Rieske KO mouse fibroblasts, CellTiter-Glo, primary screen (AID 1508586;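 active = mean z-score across replicates of 1.96 or higher in either the MELAS or the Rieske mutant cell line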;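 also: z relative to plate mean and SD of compound and empty wells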); settings: low glucose
[19] = compounds altering viability of human ES cells (AID 493140; call rule not given here;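 also: cells exposed to compounds for four days before counting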); settings: human embryonic stem cell survival screen; stronger effect = higher value
[20] = measured here: epithelial PC-3E GFP cell survival
[21] = measured here: mesenchymal TEM4-18 mCherry cell survival
[22] = stronger effect = lower value, cell number ratio, induced over uninduced
[23] = measured here: relative caspase fold change +Dox/-Dox
[24] = measured here: total cells with miR-34 induction, stronger effect = lower value
[25] = measured here: total cells without miR-34 induction
[26] = MELAS cybrid survival, CellTiter-Glo 48 h, stronger effect = higher value
[27] = Rieske KO mouse fibroblast survival, CellTiter-Glo 72 h

Question: With `NC(N)=NC(N)=Nc1ccccc1` as the compound, how does the inhibition [1] read?
Answer: 53.4% and -16.9%

Question: And the score [2]?
Answer: 1.25 and 0.9

Question: And the rescue above control [3]?
Answer: -3.01 and 7.54

Question: What about the cytochrome c release ratio [4] of the same compound?
Answer: 0.86 and 1.03

Question: What about the inhibition of aggregation [5] of the same compound?
Answer: 72.2% and 69.7%

Question: And the glutamate uptake change [6]?
Answer: -1.79% and -11.1%

Question: And the inclusion score [7]?
Answer: 2

Question: What about the aggregation suppression score [8] of the same compound?
Answer: 1.39 and 0.87

Question: And the period change [9]?
Answer: 0.065 h (inactive)

Question: What about the inhibition [10] of the same compound?
Answer: -4.29% (inactive)

Question: And the red/green cell ratio (normalised) [11]?
Answer: 0.97 (inactive)

Question: What about the normalised cell number [11, 20] of the same compound?
Answer: 1.24

Question: What about the normalised cell number [11, 21] of the same compound?
Answer: 1.2

Question: What about the fold change [12, 22] of the same compound?
Answer: 1 (inactive) and 0.938 (inactive)

Question: And the fold change [12, 23]?
Answer: 1.38 and 0.627

Question: What about the cell count [12, 24] of the same compound?
Answer: 9810 and 9310

Question: What about the cell count [12, 25] of the same compound?
Answer: 9810 and 9920

Question: What about the outcome [13] of the same compound?
Answer: inactive

Question: What about the z-score [14] of the same compound?
Answer: 0.085 (inactive) and -0.065 (inactive)

Question: With `CC1=C(/C=C/C(C)=C/C=C/C(C)=C/C=C/C=C(C)/C=C/C=C(C)/C=C/C2=C(C)CCCC2(C)C)C(C)(C)CCC1` as the compound, how does the inhibition [1] read?
Answer: -13.5%

Question: What about the score [2] of the same compound?
Answer: 1.3

Question: What about the rescue above control [3] of the same compound?
Answer: -6.44

Question: And the cytochrome c release ratio [4]?
Answer: 0.86

Question: And the inhibition of aggregation [5]?
Answer: 42.6%

Question: And the glutamate uptake change [6]?
Answer: -16.2%

Question: What about the inclusion score [7] of the same compound?
Answer: 2.5

Question: And the aggregation suppression score [8]?
Answer: 0.881

Question: And the parasite load remaining [15]?
Answer: 58% (inactive)

Question: And the viability [15]?
Answer: 103%

Question: And the inhibition [10]?
Answer: 2.51% (inactive)

Question: What about the red/green cell ratio (normalised) [11] of the same compound?
Answer: 0.84 (inactive)

Question: And the normalised cell number [11, 20]?
Answer: 1.16

Question: What about the normalised cell number [11, 21] of the same compound?
Answer: 0.98

Question: And the fold change [12, 22]?
Answer: 0.908 (inactive)

Question: What about the fold change [12, 23] of the same compound?
Answer: 1.03

Question: And the cell count [12, 24]?
Answer: 11100

Question: What about the cell count [12, 25] of the same compound?
Answer: 12200

Question: What about the remaining NAD [16] of the same compound?
Answer: 10 nM (inactive)

Question: And the luciferase signal [17]?
Answer: 36 AU (inactive)

Question: Which inhibition [10] does the source give for `COc1ccc(-c2cc(=O)c3c(O)cc(O)cc3o2)cc1O` here?
Answer: 11.1% (inactive)

Question: And the red/green cell ratio (normalised) [11]?
Answer: 0.91 (inactive)

Question: And the normalised cell number [11, 20]?
Answer: 1.34

Question: What about the normalised cell number [11, 21] of the same compound?
Answer: 1.22

Question: And the fold change [12, 22]?
Answer: 0.906 (inactive)

Question: What about the fold change [12, 23] of the same compound?
Answer: 0.637

Question: What about the cell count [12, 24] of the same compound?
Answer: 8940

Question: And the cell count [12, 25]?
Answer: 9870

Question: And the z-score [18, 26]?
Answer: -0.264 (inactive)

Question: And the z-score [18, 27]?
Answer: 0.709

Question: For `COc1ccc2cc1Oc1ccc(cc1)C[C@H]1c3cc(c(OC)cc3CCN1C)Oc1c(OC)c(OC)cc3c1[C@H](C2)N(C)CC3`, which survival [19] is on record?
Answer: 1.58 (inactive)

Question: And the parasite load remaining [15]?
Answer: 84.6% (inactive)

Question: And the viability [15]?
Answer: 98.6%

Question: What about the inhibition [10] of the same compound?
Answer: 19.5% (inactive)

Question: What about the red/green cell ratio (normalised) [11] of the same compound?
Answer: 0.86 (inactive)

Question: What about the normalised cell number [11, 20] of the same compound?
Answer: 1.08

Question: And the normalised cell number [11, 21]?
Answer: 0.93

Question: And the fold change [12, 22]?
Answer: 0.882 (inactive) and 1.13 (inactive)

Question: And the fold change [12, 23]?
Answer: 1.24 and 1.19

Question: And the cell count [12, 24]?
Answer: 7200 and 3450

Question: And the cell count [12, 25]?
Answer: 8160 and 3060

Question: What about the luciferase signal [17] of the same compound?
Answer: 68 AU (inactive)

Question: For `CC[C@H]1OC(=O)[C@H](C)[C@@H](O[C@H]2C[C@@](C)(OC)[C@@H](O)[C@H](C)O2)[C@H](C)[C@@H](O[C@@H]2O[C@H](C)C[C@H](N(C)C)[C@H]2O)[C@](C)(O)C[C@@H](C)/C(=N\OCOCCOC)[C@H](C)[C@@H](O)[C@]1(C)O`, which inhibition [1] is on record?
Answer: 1.74%

Question: What about the score [2] of the same compound?
Answer: 0.81

Question: What about the rescue above control [3] of the same compound?
Answer: 1.9

Question: What about the cytochrome c release ratio [4] of the same compound?
Answer: 0.93

Question: And the inhibition of aggregation [5]?
Answer: 60.6%

Question: And the glutamate uptake change [6]?
Answer: 2.1%

Question: And the inclusion score [7]?
Answer: 2

Question: What about the aggregation suppression score [8] of the same compound?
Answer: 0.306

Question: And the parasite load remaining [15]?
Answer: 160% (inactive) and 51.6% (inactive)

Question: And the viability [15]?
Answer: 87.6% and 99.8%

Question: And the inhibition [10]?
Answer: 16.8% (inactive)

Question: And the red/green cell ratio (normalised) [11]?
Answer: 1 (inactive)

Question: And the normalised cell number [11, 20]?
Answer: 1.13

Question: And the normalised cell number [11, 21]?
Answer: 1.13

Question: And the fold change [12, 22]?
Answer: 0.869 (inactive)

Question: And the fold change [12, 23]?
Answer: 4.54

Question: And the cell count [12, 24]?
Answer: 10400

Question: What about the cell count [12, 25] of the same compound?
Answer: 12000

Question: What about the z-score [18, 26] of the same compound?
Answer: -0.323 (inactive)

Question: What about the z-score [18, 27] of the same compound?
Answer: -0.397

Question: And the remaining NAD [16]?
Answer: 10 nM (inactive)

Question: What about the luciferase signal [17] of the same compound?
Answer: 84 AU (inactive)

From PubChem BioAssay
